Compounds with a hit are over-represented: about 3% of the library has one in this group of screens.
SENP8 block-1: blocks the human protease SENP8; 330,000 compounds, 1.2% hits; purified SENP8, Z-RLRGG-aminoluciferin cleavage, luminescence; inhibition, % at 10 µM; Q96LD8; in the data active = inhibition above about 50%
Target sequence (Q96LD8 whole entry, looked up): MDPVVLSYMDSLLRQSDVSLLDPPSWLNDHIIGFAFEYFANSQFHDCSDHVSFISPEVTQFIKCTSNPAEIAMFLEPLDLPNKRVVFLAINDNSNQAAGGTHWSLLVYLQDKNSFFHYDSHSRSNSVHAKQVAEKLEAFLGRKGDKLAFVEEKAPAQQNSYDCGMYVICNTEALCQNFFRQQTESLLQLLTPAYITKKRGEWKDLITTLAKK
PPC-1+TRAIL kill: PPC-1 cancer cell killing with TRAIL present. 220,000 compounds, 0.41% hits. cell killing (% activity), % at 4 µM or 5 µM. PPC-1 cells + TRAIL, ATPLite viability luminescence;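 active = cell killing above 50% in the first pass at 4 µM, then a duplicate retest at 5 µM averaging 50% or more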
C8 TRAIL sens: caspase-8 TRAIL sensitization. NB7+C8 cells + TRAIL, ATPlite viability luminescence. inhibition (viability loss, TRAIL sensitization), % at 10 µM. 360,000 compounds, 1% hits. AID 624354;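 active = compounds causing at least 50% loss of cell viability in the single-dose screen, relative to plate controls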
SENP6 block: blocks the human protease SENP6; Q9GZR1; Recombinant SENP6 catalytic domain, aminoluciferin luminescence; inhibition, % at 10 µM; 330,000 compounds, 1.8% hits; AID 2599;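 active = inhibition above about 50% at the single tested dose, limit read from the data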
Target sequence (Q9GZR1 628-1112 limits assumed): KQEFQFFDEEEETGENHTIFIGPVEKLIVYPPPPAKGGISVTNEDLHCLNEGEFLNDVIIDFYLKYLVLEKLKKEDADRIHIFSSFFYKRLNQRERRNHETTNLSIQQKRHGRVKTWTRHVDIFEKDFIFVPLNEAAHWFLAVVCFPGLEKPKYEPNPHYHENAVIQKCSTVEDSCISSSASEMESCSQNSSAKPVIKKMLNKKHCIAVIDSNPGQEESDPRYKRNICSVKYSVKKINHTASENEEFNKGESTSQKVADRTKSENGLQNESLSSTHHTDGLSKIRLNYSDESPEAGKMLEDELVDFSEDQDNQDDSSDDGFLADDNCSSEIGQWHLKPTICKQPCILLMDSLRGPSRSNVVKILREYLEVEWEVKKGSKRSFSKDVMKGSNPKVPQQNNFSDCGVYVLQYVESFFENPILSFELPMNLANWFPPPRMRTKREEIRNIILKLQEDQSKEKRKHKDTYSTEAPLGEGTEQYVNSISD
SENP7 block: SENP7 protease inhibition; inhibition, % at 5 µM; recombinant SENP7, Z-RLRGG-aminoluciferin luminescence, 40 min; 330,000 compounds, 1.5% hits;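 active = inhibition above about 50% at the single test dose, limit read from the data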
SENP8 block-2: SENP8 (human) protease inhibition; 360,000 compounds, 0.64% hits; inhibition, % at 20 µM; recombinant SENP8, Nedd8 substrate fluorescence; in the data active = inhibition mostly above about 40%, no sharp cut-off; inactive = mostly below about 27%
SENP8 confirm: human SENP8 inhibition, confirmed; 6,200 compounds, 40% hits; inhibition, % at 12.5 µM; AID 488912; Recombinant SENP8, Z-RLRGG-aminoluciferin luminescence, 60 min; shares compounds with SENP7 block;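 active = mean inhibition across replicates above about 50%, limit read from the data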
SENP6 conf: human SENP6 inhibition, confirmed. shares compounds with SENP7 block. recombinant SENP6, Z-RLRGG-aminoluciferin luminescence. inhibition, % at 12.5 µM. 6,200 compounds, 58% hits. AID 488915
SENP7 conf: human SENP7 inhibition, confirmed; 6,200 compounds, 69% hits; shares compounds with SENP7 block; recombinant SENP7, Z-RLRGG-aminoluciferin luminescence, 40 min; AID 488917; inhibition, % at 12.5 µM
Casp3 select: caspase-3 inhibition (SENP selectivity assay); shares compounds with SENP7 block; purified caspase-3, Z-DEVD-aminoluciferin luminescence, 60 min; inhibition, % at 12.5 µM; 6,200 compounds, 60% hits; AID 488918;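 active = mean inhibition above about 50%, limit read from the data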
Luc interf: counter-screen for SENP inhibitors: luminescence interference; shares compounds with SENP7 block; Pre-incubated SENP8/Z-RLRGG-aminoluciferin, luciferase luminescence interference; inhibition, % at 12.5 µM; 6,200 compounds, 39% hits; AID 488919;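 active = mean inhibition above about 50% when retested at one dose, limit read from the data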
Large screens that a line does not name were inactive (follow-up assays come after a bar, where shown).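 The calls were made as follows, unless noted: active = mean inhibition above about 50% in the one-dose retest (limit read from the data); inactive = the rest.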

COc1ccc(OC)c2sc(N(CCCN(C)C)C(=O)c3ccc(S(=O)(=O)N4CCc5ccccc5C4)cc3)nc12	none (no result: PPC-1+TRAIL kill, C8 TRAIL sens, SENP8 block-2)
COc1ccc(N/C=C2\CCOC2=O)cc1	none
Cc1ccc(/C=C/C(=O)O)cc1S(=O)(=O)NC1CCS(=O)(=O)C1 (stereo not drawn)	none
Nc1c(SCCC(=O)O)ccc2c1C(=O)c1ccccc1C2=O	SENP8 block-1 84, SENP6 block 89 (no result: PPC-1+TRAIL kill) | SENP8 confirm 93 | SENP6 conf 93 | SENP7 conf 98 | Casp3 select 94 | Luc interf 92
COc1ccc(N=C(C)C2=C(O)c3ccccc3C2=O)cc1	SENP8 block-1 73, PPC-1+TRAIL kill 63, C8 TRAIL sens 70, SENP6 block 87, SENP7 block 77 | SENP8 confirm inactive | SENP6 conf 74 | SENP7 conf 71 | Casp3 select inactive | Luc interf inactive
COc1ccccc1CNC(=O)c1cccc(NC(=O)c2ccccc2)c1	SENP6 block 93.5 | SENP8 confirm inactive | SENP6 conf inactive | SENP7 conf inactive | Casp3 select inactive | Luc interf inactive
N/C(=N\OC(=O)/C=C/c1ccccc1)c1ccccc1	SENP8 block-1 80.4, SENP6 block 89.8 | SENP8 confirm 89.7 | SENP6 conf 89.4 | SENP7 conf 99.1 | Casp3 select 90.0 | Luc interf 82.9
COc1cccc(C2=NCCc3cc4c(cc32)OCO4)c1OC	none
O=C1CC(NS(=O)(=O)c2ccccc2)CN1c1ccc2c(c1)OCCO2 (stereo not drawn)	none (no result: PPC-1+TRAIL kill)
CCN(CC)S(=O)(=O)c1cc(C(=O)OCC(=O)NC(=O)c2cccn2C)ccc1C	none
Cc1cc(C)n2c(Nc3ccc4c(c3)OCCO4)c(CCc3ccccc3)nc2n1	none (no result: SENP8 block-1, PPC-1+TRAIL kill, SENP6 block, SENP7 block)
O=C(CCn1c(=O)c2cccn2c2cccnc21)N1CCN(c2cccc(Cl)c2)CC1	none (no result: PPC-1+TRAIL kill)
O=C(Nn1cnnc1)c1cc2c(s1)CCCC2	none
C=COC(=O)CSc1nc(-c2cccs2)ccc1C#N	SENP6 block 57 | SENP8 confirm inactive | SENP6 conf 70 | SENP7 conf inactive | Casp3 select inactive | Luc interf inactive
COc1ccc(C23CC4CC(CC(C(=O)O)(C4)C2)C3)c(F)c1	none (no result: PPC-1+TRAIL kill)
COc1ccc2oc(=N)c(C(=O)Nc3ccccc3)cc2c1	SENP6 block 61.8, SENP7 block 71.9 | SENP8 confirm inactive | SENP6 conf inactive | SENP7 conf 69.3 | Casp3 select 56.6 | Luc interf inactive
Cc1ccc(-c2nnc(-c3cccc(Br)c3)o2)cc1	SENP6 block 74, SENP7 block 60 | SENP8 confirm inactive | SENP6 conf inactive | SENP7 conf inactive | Casp3 select inactive | Luc interf inactive
Fc1ccc(/C=N/Nc2nccnc2Cl)cc1	SENP8 block-1 86.3, SENP6 block 93.1, SENP7 block 94.3 (no result: PPC-1+TRAIL kill) | SENP8 confirm 92.8 | SENP6 conf 93.3 | SENP7 conf 99.7 | Casp3 select 96.3 | Luc interf 92.3
OCC1OC(n2cnc3c(NCCc4ccccc4)ncnc32)C(O)C1O (stereo not drawn)	none (no result: PPC-1+TRAIL kill)
C=C(C)COc1ccc(-c2ncncc2-c2ccccc2OC)c(O)c1	SENP8 block-1 84.6 (no result: PPC-1+TRAIL kill) | SENP8 confirm inactive | SENP6 conf inactive | SENP7 conf inactive | Casp3 select inactive | Luc interf inactive
O=C(O)C(Cc1c[nH]c2ccccc12)N1CCS(=O)(=O)CC1 (stereo not drawn)	none
COc1ccccc1OCCCOc1ccc(/C=C2\SC(=O)NC2=O)cc1OC	SENP6 block 61 (no result: PPC-1+TRAIL kill) | SENP8 confirm inactive | SENP6 conf inactive | SENP7 conf inactive | Casp3 select inactive | Luc interf inactive
CC(C)c1ccc(-c2nnn(CCC(=O)O)n2)cc1	SENP8 block-1 71, SENP6 block 59 | SENP8 confirm inactive | SENP6 conf 68 | SENP7 conf 84 | Casp3 select inactive | Luc interf inactive
Cc1ccc2oc(-c3cccc(NC(=O)Cc4cccs4)c3)nc2c1	SENP7 block 74.8 | SENP8 confirm inactive | SENP6 conf inactive | SENP7 conf inactive | Casp3 select inactive | Luc interf inactive
CC(OC(=O)C1CCCCC1)C(=O)Nc1cccc([N+](=O)[O-])c1 (stereo not drawn)	none (no result: PPC-1+TRAIL kill)
O=C(O)c1ccc2c3n(nc2c1)-c1ccc(Cl)cc1CO3	SENP8 block-1 94, SENP6 block 98, SENP7 block 94 (no result: PPC-1+TRAIL kill, C8 TRAIL sens, SENP8 block-2) | SENP8 confirm 98 | SENP6 conf 99 | SENP7 conf 103 | Casp3 select 98 | Luc interf 96
CCOC(=O)CCCCCC(=O)Nc1ccc2c(c1)C(=O)N([C@@H](C)CO)C[C@H](C)[C@H](CN(C)C(=O)Nc1ccc(F)cc1)OCCCC[C@H](C)O2	none (no result: SENP8 block-1, PPC-1+TRAIL kill, SENP6 block, SENP7 block)
Cc1cc(NC(=O)c2cccnc2Cl)ccc1NC(=O)c1cc2ccccc2o1	none (no result: PPC-1+TRAIL kill)
CN(C)c1ccc(-c2nnc(-c3cccs3)o2)cc1	SENP8 block-1 60, SENP6 block 72, SENP7 block 79 | SENP8 confirm inactive | SENP6 conf 51 | SENP7 conf 76 | Casp3 select inactive | Luc interf inactive
CCCOc1ccc(/C=N/Nc2ccccc2[N+](=O)[O-])c(O)c1	SENP8 block-1 94.3, SENP6 block 96.4, SENP7 block 99.2 | SENP8 confirm 57.8 | SENP6 conf inactive | SENP7 conf inactive | Casp3 select 77.5 | Luc interf inactive
COc1cc2c(cc1OC)-c1cc3ccc4c(c3c[n+]1CC2)OCO4	SENP6 block 50.1 | SENP8 confirm inactive | SENP6 conf inactive | SENP7 conf inactive | Casp3 select inactive | Luc interf inactive
O=C(Nc1cccc(C(=O)N2CCOCC2)c1)c1ncn[nH]1	SENP7 block 85 | SENP8 confirm inactive | SENP6 conf inactive | SENP7 conf inactive | Casp3 select inactive | Luc interf inactive
O=[N+]([O-])c1cccc(S(=O)(=O)NCC2CCCO2)c1 (stereo not drawn)	none
Cc1ccc(S(=O)(=O)NCc2cn3c(C)csc3n2)cc1	none
COc1ccc(/C(N)=N/OC(=O)Cc2cccs2)cc1	SENP6 block 50.8 | SENP8 confirm inactive | SENP6 conf inactive | SENP7 conf 67.3 | Casp3 select inactive | Luc interf inactive
Cc1ccc2c(c1)COc1c3ccc(C(=O)N4CCOCC4)cc3nn1-2	SENP6 block 71, SENP7 block 69 | SENP8 confirm 72 | SENP6 conf 69 | SENP7 conf 90 | Casp3 select 88 | Luc interf 76
COc1ccc(/C=N/N=C2/NC(=O)CC(C(=O)O)S2)cc1 (stereo not drawn)	none
Cc1ccnc(NC(=O)c2ccc(S(=O)(=O)N3CCCCCC3)cc2)c1	none (no result: PPC-1+TRAIL kill)
CC(N=Cc1cc([N+](=O)[O-])ccc1O)c1ccccc1 (stereo not drawn)	none

Compound activity: PubChem, Sanford-Burnham Center for Chemical Genomics
